# Test results: PMC12431657, “Discovery and mechanistic insights of dibenzoylmethane as a broad spectrum inhibitor of coronavirus” (PLOS Pathogens, 2025)
# Where a name gives a salt, the structure may show the parent alone. Read-outs that look alike come from different tables or passages of the source. About 60 (2%) of roughly 3,300 compounds showed an effect of 50% or more. The sample holds strong results, similar compounds and a random draw of the others, so the mix is not that of the screen.
# Tested on: HCoV-OC43
# Set-up: species or system RD; HTS, protection from HCoV-OC43 induced cell death, luminescent cell viability (CellCounting-Lite 2.0), inhibition rate
# Settings: 24 h post infection, 1 h compound pre-incubation, 10 µM, inhibitor
Structure (SMILES),OC43 Inhibition rate [%],"OC43 Inhibition rate (OC43 Inhibition rate, 24 h) [%]"
C=C[C@H]1CN2CC[C@@]3(C(=O)Nc4ccccc43)[C@@H]2C[C@@H]1/C(=C\OC)C(=O)OC [Isocorynoxeine],-0.3,–
CC(C)=CCc1c(O)cc(O)c2c(=O)c(-c3ccc(O)cc3)coc12 [Lupiwighteone],63.3,–
CCCCCCCCCC(O)CC(=O)O (centres unmarked) [3-Hydroxydodecanoic acid],-3.9,–
O=c1cc(-c2ccc(O)cc2)oc2c([C@@H]3O[C@H](CO)[C@@H](O)[C@H](O)[C@H]3O)c(O)c([C@@H]3OC[C@@H](O)[C@H](O)[C@H]3O)c(O)c12 [Vicenin-1],-1.7,–
Cn1cnc2c(ncn2[C@@H]2O[C@H](CO)[C@@H](O)[C@H]2O)c1=O [1-Methylinosine],0.1,–
COc1cc([C@H]2Oc3cc([C@H]4Oc5cc(O)cc(O)c5C(=O)[C@@H]4O)ccc3O[C@@H]2CO)ccc1O [Silibinin],–,1.4
CC(=O)O[C@@]12CO[C@@H]1C[C@H](O)[C@@]1(C)C(=O)[C@H](O)C3=C(C)[C@@H](OC(=O)[C@H](O)[C@@H](NC(=O)c4ccccc4)c4ccccc4)C[C@@](O)([C@@H](OC(=O)c4ccccc4)[C@H]21)C3(C)C [10-Deacetyltaxol],0.2,–
CC(=O)NCCCC[C@H](N)C(=O)O [Nepsilon-Acetyl-L-lysine],-0.2,–
O=c1c(-c2ccc(O)cc2)coc2cc(O)cc(O)c12 [Genistein],6.8,–
C[C@@H]1C/C=C/C=C/C=C/C=C/[C@H](O[C@@H]2O[C@H](C)[C@@H](O)[C@H](N)[C@@H]2O)C[C@@H]2O[C@](O)(C[C@@H](O)C[C@H]3O[C@@H]3/C=C/C(=O)O1)C[C@H](O)[C@H]2C(=O)O [Natamycin],-0.1,–
COc1nccc(N)n1 [2-O-Methylcytosine],0.2,–
"O=C(CC(=O)c1ccccc1)c1ccccc1 [DBM, dibenzoylmethane]",102.9,–
C[C@H]1[C@H](C)CC[C@]2(C)CC[C@]3(C)C(=CC[C@@H]4[C@@]5(C)CC[C@@H](O)[C@](C)(C(=O)O)[C@@H]5CC[C@]43C)[C@H]12 [β-Boswellic acid],-0.2,–
CC(C)=CCc1c(O)ccc(-c2coc3cc(O)cc(O)c3c2=O)c1O [Licoisoflavone A],59.7,–
"Cn1cc(C(=O)O)ccc1=O [1-Methyl-6-oxo-1,6-dihydropyridine-3-carboxylic acid]",0.2,–
C[C@]12CC[C@@H](O)C[C@H]1CC[C@@H]1[C@@H]2[C@@H](O)C[C@@]2(C)[C@H]1CC[C@]2(O)C(=O)CO [Tetrahydrocortisol],-0.2,–
COC(=O)C1=CO[C@@H](O[C@@H]2O[C@H](CO)[C@@H](O)[C@H](O)[C@H]2O)[C@@H]2[C@@]3(C)O[C@H]3[C@@H](O)[C@]12O [Sesamoside],-1.2,–
Nc1ncnc2c1ncn2[C@H]1C[C@H](O)[C@@H](CO)O1 [2'-Deoxyadenosine monohydrate],–,-2.3
N[C@H](C(=O)O)[C@@H]1CC(Cl)=NO1 [Acivicin (hydrochloride)],61.6,–

Structure (SMILES),OC43 Inhibition rate [%],"OC43 Inhibition rate (OC43 Inhibition rate, 24 h) [%]"
O=C(O)[C@H](O)[C@H](O)[C@@H](O)[C@H](O)[C@H](O)CO [NSC 42196],3.4,–
O=C(O)c1ccc(=O)oc1 [Coumalic acid],10.5,–
COc1ccc([C@H]2OC[C@H]3[C@@H]2CO[C@@H]3c2ccc(OC)c(OC)c2)cc1OC [Pinoresinol dimethyl ether],–,1.1
CC1=CC(=O)C(C(C)C)CC1 (centres unmarked) [Piperitone],-0.8,–
CC(=O)O[C@@H]1CC[C@@]2(C)[C@@H](CC[C@]3(C)[C@@H]2[C@H](O)C=C2[C@@H]4[C@@H](C)[C@H](C)CC[C@]4(C)CC[C@]23C)[C@@]1(C)C(=O)O [3-O-Acetyl-11-hydroxy-beta-boswellic acid],15.2,–
CC(C)=CCc1cc(-c2coc3cc(O)cc(O)c3c2=O)cc(O)c1O [Glycyrrhisoflavone],2.1,–
O=S(=O)(O)CCO [Isethionic acid sodium salt],-0.5,–
CC1(C)CCC[C@]2(C)[C@H]3CCO[C@]3(C)CC[C@@H]12 [Ambroxide],-0.5,–
CC(C)=CCC[C@](C)(O)[C@@H]1CC=C(C)CC1 [Levomenol],–,-0.7
COc1ccc(-c2oc3c(CC=C(C)C)c(O)cc(O)c3c(=O)c2O[C@@H]2O[C@@H](C)[C@H](O)[C@@H](O)[C@H]2O[C@@H]2O[C@@H](C)[C@H](O)[C@@H](O)[C@H]2O)cc1 [2''-O-Rhamnosylicariside II],0.3,–
CCC/C=C1\OC(=O)C2=C1CC[C@@H](O)[C@H]2O [Senkyunolide H],-0.5,–
O=C(O)c1ccccc1 [Benzoic acid],-0.2,–
COc1ccc(-c2oc3c(CC=C(C)C)c(O[C@@H]4O[C@H](CO)[C@@H](O)[C@H](O)[C@H]4O)cc(O)c3c(=O)c2O[C@@H]2O[C@@H](C)[C@H](O)[C@@H](O)[C@H]2O[C@@H]2OC[C@@H](O)[C@H](O)[C@H]2O)cc1 [Epimedin B],1,–
CC(C)=CCc1c(-c2ccc(O)cc2O)oc2c3c(cc(O)c2c1=O)OC(C)(C)C=C3 [Morusin],5.8,–
COc1ccc(-c2oc3c(CC=C(C)C)c(O)cc(O)c3c(=O)c2O)cc1 [Icaritin],0.1,–
C=C1C(=O)O[C@H]2C[C@@H](C)[C@@H]3CCC(=O)[C@@]3(C)[C@@H](OC(C)=O)[C@H]12 [Ergolide],10.6,–
Nc1ncnc2c1ncn2[C@@H]1O[C@H](CO)C[C@H]1O [Cordycepin],-0.3,–
CC(C)=CCc1c(O)cc(O)c2c(=O)cc(-c3ccc(O)cc3)oc12 [Licoflavone C],7.3,–
CC(C)=CCc1c(O)cc(O)c2c(=O)c(O[C@@H]3O[C@@H](C)[C@H](O)[C@@H](O)[C@H]3O)c(-c3ccc(O)cc3)oc12 [IKarisoside A],14.9,–

Structure (SMILES),OC43 Inhibition rate [%],"OC43 Inhibition rate (OC43 Inhibition rate, 24 h) [%]"
CC(=O)O[C@H]1C[C@@]2(C)[C@@H](C[C@@H](O)[C@H]3[C@@]4(C)CC[C@@H](O)[C@@H](C)[C@@H]4CC[C@@]32C)/C1=C(\CCC=C(C)C)C(=O)O [Fusidic acid (sodium salt)],1.2,–
"CC1(C)[C@H](OC(=O)c2ccccc2)CC[C@]2(C)C3=CC[C@@]4(C)[C@@H]5C[C@](C)(COC(=O)c6ccccc6)CC[C@]5(C)CC[C@]4(C)C3=CC[C@@H]12 [3,29-O-Dibenzoyloxykarounidiol]",-4.4,–
O=C(c1ccccc1)c1ccccc1 [Benzophenone],-0.1,–
CC(C)=CCc1cc(-c2coc3cc(O)ccc3c2=O)ccc1O [Neobavaisoflavone],18.1,–
CC(=O)O[C@@H]1CC[C@@]2(C)[C@@H](CC[C@]3(C)[C@@H]2CC=C2[C@@H]4[C@@H](C)[C@H](C)CC[C@]4(C)CC[C@]23C)[C@@]1(C)C(=O)O [3-Acetyl-beta-boswellic acid],66.7,–
CCC/C=C1\OC(=O)C2=C1CC[C@H]1[C@H]3C=C4C(=O)O/C(=C\CCC)[C@@]4(CC3)[C@@H]21 [Levistolide A],77.4,–
Nc1ncnc2c1ncn2[C@@H]1C[C@H](CO)[C@@H](O)[C@H]1O [Aristeromycin],53.9,–
C=C1[C@@H](C)[C@H]2[C@H](Cc3ccccc3)NC(=O)[C@]23OC(=O)/C=C/[C@H](O)CCC[C@@H](C)C/C=C/[C@H]3[C@@H]1O [Cytochalasin B],63,–
C=C1C[C@@]23CC[C@H]4[C@@](C)(CCC[C@@]4(C)C(=O)O[C@@H]4O[C@H](CO)[C@@H](O)[C@H](O)[C@H]4O[C@@H]4O[C@H](CO)[C@@H](O)[C@H](O)[C@H]4O)[C@@H]2CC[C@]1(O[C@@H]1O[C@H](CO)[C@@H](O)[C@H](O[C@@H]2O[C@H](CO)[C@@H](O)[C@H](O)[C@H]2O)[C@H]1O[C@@H]1O[C@H](CO)[C@@H](O)[C@H](O)[C@H]1O)C3 [Rebaudioside D],1.1,–
Oc1cc(O)cc(/C=C/c2c(O)cccc2O)c1 [Gnetol],-1,–
CCCCC1OC(=O)C2=CCCCC21 (centres unmarked) [Sedanolide],-0.1,–
CCC/C=C1\OC(=O)C2=C1CC[C@H](O)[C@H]2O [Senkyunolide I],-0.4,–
CC(C)=CCc1c(-c2ccc(O)cc2O)oc2c(CC=C(C)C)c(O)cc(O)c2c1=O [Mulberrin],51.7,–
C[C@@H]1[C@H](O)[C@@H](C)/C=C/C=C/C=C/C=C/C=C/C=C/C=C/[C@H](O[C@@H]2O[C@H](C)[C@@H](O)[C@H](N)[C@@H]2O)C[C@@H]2O[C@](O)(C[C@@H](O)C[C@@H](O)[C@H](O)CC[C@@H](O)C[C@@H](O)CC(=O)O[C@H]1C)C[C@H](O)[C@H]2C(=O)O [amphotericin B],103.7,–
COc1ccc(-c2oc3c(CC=C(C)C)c(O)cc(O)c3c(=O)c2O[C@@H]2O[C@@H](C)[C@H](O)[C@@H](O)[C@H]2O)cc1 [Baohuoside I],70.2,–
CCC/C=C\C=C\CCCCCCCCCO [Bombykol],1.1,–
CC(=O)c1cc2c(CO)cc(O)cc2oc1=O [Armillarisin A],-0.4,–
O=C(CCc1ccc(O)c(O)c1)NCCCNCCCCNCCCNC(=O)CCc1ccc(O)c(O)c1 [Kukoamine A],2.2,–
